According to PubChem BioAssay (NCI):
This is part of a sample that, as a whole, favours compounds with a hit. Of some 79,000 tested, about 15% had one in any assay. Unmarked numbers belong to inactive results. Calls of active or inactive are those of the source. Rule as the data show it: active = growth inhibition above about 70%; inactive = the rest.

Experiments:
[1] = NCI Yeast Anticancer Drug Screen. Data for the rad50 strain (AID 155);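 also: 0% = growth of vehicle-only cultures of the same strain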; conditions: S. cerevisiae rad50 strain growth inhibition, active compounds read high
Method in brief: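 Inhibition values express reduced yeast growth in compound-treated cultures relative to vehicle-treated controls.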

[2] = NCI Yeast Anticancer Drug Screen. Data for the mec2-1 strain (AID 157); conditions: S. cerevisiae mec2-1 strain, active compounds read high
Method in brief: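 Growth inhibition is read against vehicle-treated controls after compound exposure of the mec2-1 yeast strain, which is defective in DNA damage repair or cell cycle control.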

[3] = NCI Yeast Anticancer Drug Screen. Data for the sgs1 mgt1 strain (AID 161);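 also: 0% = growth of cultures given vehicle only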; conditions: S. cerevisiae sgs1 mgt1 strain, active compounds read high
Method in brief: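 Yeast cells carrying a defined DNA-repair defect were exposed to test compounds. Growth inhibition was measured relative to vehicle-treated controls.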

[4] = NCI Yeast Anticancer Drug Screen. Data for the cln2 rad14 strain (AID 165);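 also: 0% = growth equal to vehicle treated cultures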; conditions: S. cerevisiae cln2 rad14 strain, active compounds read high
Method in brief: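 Growth inhibition, relative to vehicle-treated controls, is the read-out. The test organism is a yeast strain with defined genetic alterations, cln2 rad14.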

[5] = NCI Yeast Anticancer Drug Screen. Data for the bub3 strain (AID 167); conditions: S. cerevisiae bub3 mutant strain, active compounds read high
Method in brief: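 Steps: expose the mutant yeast strain to compound; grow alongside vehicle-treated cultures; measure growth; express inhibition against the vehicle cultures.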

[6] = NCI Yeast Anticancer Drug Screen. Data for the mlh1 rad18 strain (AID 175); conditions: S. cerevisiae mlh1 rad18 strain growth inhibition, active compounds read high
Method in brief: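 Cells of a genetically altered yeast strain, deficient in DNA damage repair, were treated with compound. Their growth was then compared with that of vehicle-treated cultures to give inhibition.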

[7] = at 5.0 µM (retest, dose inferred, filed as 0.5)
[8] = at 50.0 µM (retest, dose inferred, filed as 5.0)

Row | SMILES | growth inhibition [1, 7] | growth inhibition [1, 8] | growth inhibition ([1]; at 50.0 µM) | growth inhibition [2, 7] [%] | growth inhibition [2, 8] | growth inhibition ([2]; at 50.0 µM) | growth inhibition [3, 7] [%] | growth inhibition [3, 8] | growth inhibition ([3]; at 50.0 µM) | growth inhibition [4, 7] [%] | growth inhibition [4, 8] | growth inhibition ([4]; at 50.0 µM) | growth inhibition [5, 7] [%] | growth inhibition [5, 8] | growth inhibition ([5]; at 50.0 µM) | growth inhibition [6, 7] [%] | growth inhibition [6, 8] | growth inhibition ([6]; at 50.0 µM)
1 | COc1ccc2c(C)cc(N/N=C/c3cccc(C)n3)nc2c1 | -1% | 4% | 75.1% (active) | -2 | 8% | 31.2% | 4 | 28% | 97.4% (active) | 5 | 5% | 19.1% | -4 | -4% | 22.2% | -5 | 19% | 28.8%
2 | N#C/C=C/C=C/C#N | 1% | 2% | 24.4% | 5 | 2% | 79.8% (active) | 2 | 3% | 6.95% | -1 | -3% | 78.4% (active) | -2 | -5% | 99.5% (active) | -4 | -1% | 56.3%
3 | CC(C)(C)c1ccc(Br)c(CCC(=O)NO)c1 | -2% | 94% (active) | 97% (active) | -1 | 98% (active) | 98.6% (active) | -15 | 96% (active) | 97% (active) | -3 | 91% (active) | 98.7% (active) | -1 | 96% (active) | 97.7% (active) | 9 | 98% (active) | 97.8% (active)
4 | COc1cccc(N2CCN(CC(O)COc3cc4c(c5c3CCCC5)CCCC4)CC2)c1 (configuration not stated) | 17% | 95% (active) | 64.2% | 20 | 98% (active) | 48.6% | 34 | 95% (active) | 62.5% | 13 | 94% (active) | 58.8% | 12 | 95% (active) | 95% (active) | 12 | 94% (active) | 54%
5 | O=[N+]([O-])c1ccc2nc(-c3ccc(Cl)cc3)[nH]c2c1 | 0% | 91% (active) | 71.5% (active) | -1 | 89% (active) | 72.8% (active) | -2 | 89% (active) | 75.4% (active) | -6 | 83% (active) | 72.6% (active) | 1 | 95% (active) | 81.9% (active) | -15 | 94% (active) | 78.8% (active)
6 | CNC1=C2NC(=O)/C(C)=C\C=C\C(C)C(O)C(C)C(O)C(C)C(OC(C)=O)C(C)C(OC)/C=C/OC3(C)Oc4c(C)c(O)c(c(c4C3=O)C1=O)C2=O (configuration not stated) | -6% | 56% | 52.3% | -2 | 61% | 52.8% | 1 | 55% | 45.7% | -4 | 59% | 49% | -2 | 58% | 52% | -4 | 64% | 56.5%
7 | COc1ccc(C23OCCN2C(=O)c2ccccc23)cc1 (configuration not stated) | 4% | -3% | 97% (active) | -15 | -6% | 97.1% (active) | -4 | 2% | 97.5% (active) | -4 | -2% | 92.7% (active) | -31 | -2% | 96.3% (active) | -10 | -2% | 97.9% (active)
8 | Cc1c2ccncc2c(C)c2c1[nH]c1ccc(OCCN(C)C)cc12 | 28% | 93% (active) | 99% (active) | 5 | 43% | 77.3% (active) | 5 | 53% | 93.3% (active) | 7 | 40% | 71.8% (active) | 4 | 32% | 88.9% (active) | 7 | 51% | 96.3% (active)
9 | CCCCC(O)(c1ccc2nc(NC(=O)OC)[nH]c2c1)c1cccs1 (configuration not stated) | -7% | 58% | 7.8% | -4 | 62% | 74.8% (active) | -4 | 69% | 49.5% | -15 | 10% | 36% | -8 | 41% | 35.5% | -5 | 62% | 94.5% (active)
10 | CC1CCCC(C(O)(C(=O)O)C2CCCC(C)C2)C1 (configuration not stated) | 15% | 72% (active) | 66.3% | 29 | 81% (active) | 43% | 8 | 70% (active) | 56.5% | 68 | 98% (active) | 33.2% | 14 | 97% (active) | 25.4% | 15 | 79% (active) | 69.7%
11 | O=[N+]([O-])c1ccc(-c2nc3c(o2)CCC3)cc1 | -85% | -83% | 9.15% | -15 | -15% | -2.9% | -22 | -22% | 6.4% | -57 | -62% | 25.1% | -72 | -82% | -4.6% | -92 | -61% | 3.25%
12 | CN(C)Cc1ccc(C(C)(C)C)cc1-c1cc(C(C)(C)C)ccc1CN(C)C | 7% | 3% | 1.6% | 7 | -4% | 1.8% | -10 | 2% | -32.4% | 26 | -17% | -40.5% | -27 | -16% | -30.8% | -6 | -9% | 11.9%
13 | O=C1C2C3C=CC(C3)C2C(=O)C2C3C=CC(C3)C12 (configuration not stated) | 70% (active) | 96% (active) | 98.6% (active) | 58 | 98% (active) | 99.3% (active) | 65 | 99% (active) | 99% (active) | 23 | 95% (active) | 88% (active) | 53 | 96% (active) | 98.9% (active) | 60 | 98% (active) | 99.2% (active)
14 | NC1CCCCC1N.O=C([O-])c1ccc(N=Nc2cccc([N+](=O)[O-])c2)cc1O.O=C([O-])c1ccc(N=Nc2cccc([N+](=O)[O-])c2)cc1O.[Pt+4] | 15% | 23% | -2.95% | 18 | 36% | -2.45% | -20 | 36% | 3% | -8 | 20% | -18.6% | 28 | 45% | -19.4% | 25 | 34% | 6.8%
15 | COC(=O)c1ccccc1NC(=O)C(=O)Cc1nc2c3c(ccc2[nH]c1=O)C(=O)c1ccccc1C3=O | 35% | 98% (active) | 85.4% (active) | 12 | 99% (active) | 25.8% | 6 | 99% (active) | 16.2% | 5 | 98% (active) | -26.9% | 6 | 99% (active) | 16.3% | 16 | 66% | 66.6%
16 | O=[N+]([O-])c1ccc(CCCCc2ccc([N+](=O)[O-])cc2)cc1 | -5% | -8% | -6.1% | 3 | -18% | 3% | 2 | -9% | -1.8% | -2 | -10% | -59.9% | 13 | 21% | 7.35% | -10 | -16% | 29%
17 | CC(=O)NC(C)(C)C1CCC(C)=C(c2ccccc2)C1 (configuration not stated) | -10% | 2% | 32.8% | -9 | -5% | -17.6% | 5 | 8% | 67.2% | 19 | 44% | 18.6% | 17 | 29% | 27.6% | -3 | 29% | -21.2%
18 | Oc1cccc2c(Br)ccnc12 | -5% | 100% (active) | 87% (active) | -21 | 99% (active) | 92% (active) | -33 | 99% (active) | 85% (active) | -5 | 99% (active) | 87.8% (active) | -29 | 99% (active) | 87.2% (active) | 15 | 99% (active) | 81.8% (active)
19 | Oc1cc(-[n+]2ccccc2)c(O)c2ccccc12 | 15% | 82% (active) | -11.2% | 9 | 68% | 3.45% | 5 | 80% (active) | -5.35% | 9 | 71% (active) | 37.8% | 21 | 91% (active) | 6.3% | 28 | 83% (active) | 20.8%
